Screen size: about 370,000 compounds; about 6,800 (1.8%) were called active.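 How the source made its calls: active means activation above a cutoff set at the mean of all screened compounds plus 3 SD (cut at about 10% in these data); inactive means the rest.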 Shown is part of a subset that was picked to be rich in actives.
What follows are compounds tested on Nuclear hormone receptor DAF-12 (Heterodera glycines), GAL4 fusion (assay: hgDAF-12 GAL4 fusion reporter activation – cell-based, luminescence, HEK293, UAS-luciferase, primary screen (AID 687014;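 further: 0% = DMSO wells and 100% = sodium butyrate wells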)). Conditions: HEK293 GAL4-hgDAF12 UAS-luciferase reporter, agonist luminescence; at 6.8 µM; active compounds read high; normalized to butyrate control.
In the case of `Cc1cc(NC(=O)c2ccco2)c(=O)n(Cc2c(F)cccc2Cl)c1`, the activation is reported as -0.15% (inactive). For `COc1cccc(CSc2nnc(-c3cccnc3)n2Cc2ccccc2)c1`, the activation was 1.72% (inactive). With `CONc1nc2nonc2nc1NOC` the activation was -3.04% (inactive). With `COc1ccc(-c2cc(-c3nnc(SCC(=O)Nc4cccc5ccccc45)n3N)[nH]n2)cc1` the activation was -0.33% (inactive). With `Cc1nn(-c2ccccc2)c2c1C(c1cccc([N+](=O)[O-])c1)N(c1ccccc1)C(=O)N2` (centres undefined) the activation was 2.5% (inactive). `Cc1ccccc1N1CCN(CCCN2C(=O)C3CCCCN3C2=O)CC1` (centres undefined) was tested, and the activation was 2.03% (inactive). `CC(=O)N1Cc2ccccc2CC1C(=O)O` (centres undefined) was tested, and the activation was 2.94% (inactive). In the case of `Cc1cc2c(nc1C)CCCN2C`, the activation is reported as 0.83% (inactive). For `CC(C)C(=O)Nc1oc(-c2ccccc2)cc1C#N`, the activation was -0.28% (inactive). In the case of `COC(=O)c1ccc(/C=C/c2c(-c3ccc(OC)cc3)sc3ccccc23)cc1`, the activation is reported as 0.64% (inactive). `O=C(Nc1ccc(F)cc1)C(CCc1ccccc1)N1CCN(CC(=O)N2CCCC2)CC1` (centres undefined) was tested, and the activation was -2.94% (inactive). With `O=C(CCS(=O)(=O)Cc1ccccc1F)NCCCN1CCCCC1` the activation was 0.82% (inactive). `CC(C)(C)C1CCC(=NNC(=O)c2ccc(Br)o2)CC1` (centres undefined) was tested, and the activation was 11.6% (active). `O=c1cc(-c2ccccc2)[nH]c2cc(F)ccc12` was tested, and the activation was -0.32% (inactive). `CCC1([N+](=O)[O-])COC(c2ccc(C)cc2)OC1` (centres undefined) was tested, and the activation was 1.83% (inactive). With `CC1(c2ccc(Cl)cc2)NC(=O)N(CC(=O)c2ccc3c(c2)OCO3)C1=O` (centres undefined) the activation was -1.6% (inactive). In the case of `O=C(Nc1nc2ccc(Cl)cc2s1)c1cc(-c2ccc(Cl)cc2)nc2ccccc12`, the activation is reported as -1.16% (inactive). For `O=C(CN1CCSCC1)N/N=C/c1ccc(Cl)cc1`, the activation was -0.9% (inactive). In the case of `CSCCC(NC(=O)c1ccco1)C(=O)NCCc1ccc(F)cc1` (centres undefined), the activation is reported as 0.46% (inactive). In the case of `CCCCOCCCNC(=O)C[C@H]1C[C@@]2(C(=O)OC)C(=C[C@H](COCc3ccccc3)O[C@@H]2C)N(Cc2cccc3ccccc23)C1=O`, the activation is reported as 5.41% (inactive). `COc1ccc(C(C)(O)c2nc(-c3cc(F)cc(F)c3)cs2)cc1` (centres undefined) was tested, and the activation was -1.7% (inactive). With `Cc1ccc(C)c(CN2CCC(CNC(=O)C3CCCN(c4ncnc5c4nc4n5CCCCC4)C3)CC2)c1` (centres undefined) the activation was -0.85% (inactive). In the case of `Cc1cc2nc(SCCN3CCOCC3)[nH]c2cc1C`, the activation is reported as 11.8% (active). With `O=C(NNC(=O)c1ccc(Cl)cc1Cl)c1cccs1` the activation was 18.7% (active). For `c1cncc(CNc2ccnc(-c3ccc4c(c3)OCO4)n2)c1`, the activation was 8.09% (inactive). `O=C(CSc1nnnn1C1CCCC1)N1CCCCC1` was tested, and the activation was 11.8% (active). For `O=C(CSC(=S)N1CCOCC1)c1ccccc1`, the activation was 10.7% (active). In the case of `COC(=O)[C@]12C[C@H](CC(=O)N3CCN(C(=O)C4CC4)CC3)C(=O)N(Cc3ccc4c(c3)OCO4)C1=C[C@H](C(C)(C)C)O[C@@H]2C`, the activation is reported as 0.51% (inactive). In the case of `Cc1ccccc1Nc1nc(-c2cccnc2)cs1`, the activation is reported as 17.6% (active). In the case of `CC1CN(C(=S)Nc2ccc(S(N)(=O)=O)cc2)CC(C)O1` (centres undefined), the activation is reported as 0.5% (inactive). For `Cc1nc(NC(=O)C(C)(C)C)sc1[N+](=O)[O-]`, the activation was -4.82% (inactive). For `Cc1ccc(NNC(=O)c2cccs2)cc1Cl`, the activation was 1.51% (inactive). With `COC(=O)C1=C(C)N(Cc2ccccc2C(F)(F)F)C(=NCc2ccc(C(F)(F)F)cc2)NC1c1ccc(F)cc1` (centres undefined) the activation was 0.87% (inactive). For `O=C(CSCc1ccccc1)N1CCc2ccccc21`, the activation was 17.5% (active). `O=C(CCc1ccccc1)Nc1ccc(NC(=O)C2CC2)nc1` was tested, and the activation was -1.22% (inactive). For `CC1CC(C)CN(CCCNC(=O)c2csc3c2CCCCC3)C1` (centres undefined), the activation was 1.68% (inactive). For `CC(C)(C)c1ccc(S(=O)(=O)NCC2CCN(C(=O)C(=O)c3cc4ccccc4o3)CC2)cc1`, the activation was -2.12% (inactive). With `C=CCN1C(C(=O)OC)CN(Cc2cn(Cc3ccccc3)nn2)CCS1(=O)=O` (centres undefined) the activation was 0.93% (inactive). In the case of `Clc1ccc(-n2c(SC/C=C/c3ccccc3)nnc2-c2ccco2)cc1`, the activation is reported as -0.13% (inactive). `COc1cccc(C(O)Cc2nc3ccccc3n2C)c1OC` (centres undefined) was tested, and the activation was 3.91% (inactive). For `CC(C)c1ccc(C(=O)NCCCc2ccccc2)cc1`, the activation was 9.47% (inactive). With `O=C(CN1C(=O)C2C3C=CC(C3)C2C1=O)Nc1nc(-c2ccccn2)cs1` (centres undefined) the activation was 0.17% (inactive). In the case of `N#CC1(Nc2ccc3c4c(cccc24)CC3)CCCCC1`, the activation is reported as -2.54% (inactive). With `O=C(NN1C(=O)C2C3C=CC(C4CC34)C2C1=O)c1ccc(Cl)cc1` (centres undefined) the activation was 0.35% (inactive). With `O=C(N[C@H](C(=O)N1CCC[C@H]1C(=O)NCCc1ccccc1Cl)c1ccccc1)c1ccccc1` the activation was -3.35% (inactive). With `COc1ccc(C(=O)OCCN(C)C2CN(Cc3cn(Cc4cccc(C)c4)nn3)S(=O)(=O)C2)cc1OC` (centres undefined) the activation was 0.81% (inactive). In the case of `CN(C(=O)COC(=O)c1cc(=O)[nH]c2ccccc12)C1CCCCC1`, the activation is reported as 6.7% (inactive). For `CCc1c(-c2ccccc2OC)ncn1CCc1ccccc1OC`, the activation was -2.96% (inactive). For `CC(C)CNc1cccc2c1S(=O)(=O)N(Cc1cn(Cc3ccc(Cl)cc3)nn1)Cc1ccccc1O2`, the activation was 1.68% (inactive). With `COc1ccc(SSc2ccc(OC)cc2C(=O)O)c(C(=O)O)c1` the activation was -1.26% (inactive). For `Cc1nc2cc(NCc3cccs3)ccc2n1C`, the activation was 8.48% (inactive). For `C[C@@H](CN1C2=NC[C@@H](Cc3ccccc3)N2C[C@H]1Cc1ccc(O)cc1)NC(=O)CCC1CCCCC1`, the activation was 1.3% (inactive). `N#Cc1ccsc1NC(=O)CN1CCCCC1` was tested, and the activation was -0.08% (inactive). In the case of `CCc1cc(C(=O)Nc2nnc(C3CC3)s2)sc1C`, the activation is reported as 1.89% (inactive). For `C=CCN1C(=O)[C@@H](CC(=O)NCCCCc2ccccc2)[C@]2(C(=O)OCC)CCCCC/C=C/12`, the activation was 2.01% (inactive). For `CCN1C(=O)N[C@@H]2C[C@H](C(=O)N3CCCC3)[C@H](C)[C@H](c3ccccc3)C[C@@H]21`, the activation was 5.37% (inactive). For `COC(=O)C(C(=O)OC)c1ccccc1NS(=O)(=O)c1cccc2ccccc12`, the activation was -2.1% (inactive). `COc1cc(OC)cc(-c2nc(=S)n3ccsc3n2)c1` was tested, and the activation was 2.26% (inactive). With `CCc1nonc1NC(=O)c1oc2ccc(Cl)cc2c1C` the activation was 3.2% (inactive). In the case of `C=CCOC/C=C/C#CCN(CC=C)Cc1ccc(OC)cc1OC`, the activation is reported as 5.3% (inactive). `Clc1ccc(Nc2ccc3ccccc3n2)cc1` was tested, and the activation was 19.3% (active). With `COC(=O)c1cc2c(N)c(C(=O)c3ccc(Cl)cc3)sc2nc1C(OC)OC` the activation was -0.74% (inactive). In the case of `CCn1c2ccccc2c2cc(CC(N)=O)ccc21`, the activation is reported as -1.01% (inactive). In the case of `O=C(NCCc1ccc(F)cc1)c1ccc2nccnc2c1`, the activation is reported as 15.2% (active). In the case of `COC(C(=O)Nc1ccc(S(=O)(=O)Nc2ccc(C)c(C)c2)cc1)c1ccccc1` (centres undefined), the activation is reported as -3.51% (inactive). With `Cc1cc2nc3c(=O)[nH]c(=O)nc-3n(C[C@H](O)[C@H](O)[C@H](O)CO)c2cc1C` the activation was -2.63% (inactive). For `O=C(Nc1ccc(Cl)c(Cl)c1)c1ccccc1NC(=O)C1CC=CCC1C(=O)O` (centres undefined), the activation was 15.7% (active). `COc1ccc(NC(=O)Nc2ccc3nsnc3c2)cc1` was tested, and the activation was 15.7% (active). `COc1ccc(-c2csc(Nc3ccccn3)n2)cc1` was tested, and the activation was 16.9% (active). In the case of `O=C(c1ccc(Cl)cc1)n1cnc2ccccc21`, the activation is reported as 0.03% (inactive). In the case of `Cc1ccc2cc(/C=N/Nc3ccc(C(=O)O)cc3)c(Cl)nc2c1`, the activation is reported as 11.9% (active). With `O=C(CSc1nc2ccccc2s1)N=Nc1c(O)[nH]c2ccccc12` the activation was -2.84% (inactive). With `C=CCN(Cc1ccc2c(c1)OCO2)C(C#CC1CC1)C(C)(C)C` (centres undefined) the activation was 0.18% (inactive). With `O=C(c1cccc(C(F)(F)F)c1)N1CC[C@H]2[C@H](CCCN2Cc2cc(F)cc(F)c2)C1` the activation was 1.35% (inactive). With `O=C(NC(CC(=O)N1CCN(c2ccccc2)CC1)c1ccccc1)c1ccccc1Cl` (centres undefined) the activation was -0.02% (inactive). For `O=C1CN(C(=O)c2ccccc2F)C(c2ccc(F)cc2)c2cc(F)ccc2N1` (centres undefined), the activation was -3.72% (inactive). For `O=C1Nc2ccccc2C1=NN=Cc1ccco1`, the activation was 0.84% (inactive). In the case of `O=S(=O)(Nc1ccccc1Cl)c1cccc2nsnc12`, the activation is reported as -1.42% (inactive). For `O=C(NC1CC1)c1ccc(-c2ccccc2)cc1`, the activation was 9.69% (inactive). In the case of `CCc1ccc(CNC(=O)CCc2nc(-c3cccs3)no2)cc1`, the activation is reported as 1.81% (inactive). For `O=C(CNC(=O)c1ccccc1F)OCC(=O)c1c[nH]c2ccccc12`, the activation was 1.04% (inactive). For `CSCCC(NC(=O)c1ccco1)C(=O)Nc1cc(C)ccn1` (centres undefined), the activation was 11.9% (active). For `CCCCCCCCN1C(=O)[C@@H](CC(=O)NCc2ccc(C)o2)C[C@@]2(C(=O)OC)C1=C[C@H](C(C)(C)C)O[C@@H]2C`, the activation was -0.08% (inactive). For `COc1ccccc1-c1cc(C(=O)N2CCCCC2)no1`, the activation was 11.7% (active). `O=C(Nc1nnc(C2CC2)s1)c1ccccn1` was tested, and the activation was 12.5% (active). `CCOC(=O)[C@]12CCCC3=C1N(CCC3)C(=O)[C@@H](CC(=O)NCc1cccs1)C2` was tested, and the activation was 1.07% (inactive). `COC(=O)C1CN(Cc2ccc(F)cc2)CCS(=O)(=O)N1Cc1ccc(Cl)cc1` (centres undefined) was tested, and the activation was -1.05% (inactive). In the case of `O=C(NC1CCCCN(Cc2ccc(Cl)cc2)C1=O)c1ccc(Br)cc1` (centres undefined), the activation is reported as -3.05% (inactive). In the case of `Cc1ccc(NN=C2C(=O)OC(C)(C)OC2=O)c(C)c1`, the activation is reported as 11.5% (active). `Cc1ccc(-n2c(COc3ccccc3)nnc2SCC(=O)Nc2ccc3c(c2)OCCO3)cc1` was tested, and the activation was -0.21% (inactive). `O=C(Nc1ccccc1F)c1ccc(S(=O)(=O)N2CCCCCC2)cc1` was tested, and the activation was 4.61% (inactive). `Cc1cccc(-n2c(O)c(C=Nc3ccccc3N)c(=O)[nH]c2=O)c1` was tested, and the activation was 14.9% (active). In the case of `O=C(Nc1ccc2nc3n(c(=O)c2c1)CCCC3)c1ccc(Cl)nc1`, the activation is reported as 1.23% (inactive). For `CC(=O)c1ccc(NC(=O)c2cc(-c3cccs3)on2)cc1`, the activation was 1.57% (inactive). In the case of `O=C(Nc1ccon1)c1sc2ccccc2c1Cl`, the activation is reported as 11.2% (active). For `COC(=O)C1=C(C(=O)OC)C2C=C(C(C)C)C1C(=O)C2(C)O` (centres undefined), the activation was 2.89% (inactive). In the case of `CC(C)(C)C(c1nc2ccccc2[nH]1)n1c(Cc2csc3ccccc23)nc2ccccc21` (centres undefined), the activation is reported as 6.72% (inactive). In the case of `COc1ccc(C(=O)Nc2sc(C)c(C)c2CN2CCOCC2)cc1`, the activation is reported as 11.8% (active). In the case of `c1ccc2c(c1)nnn2-c1ccncc1`, the activation is reported as 0.89% (inactive).

— PubChem BioAssay AID687014 (The Scripps Research Institute Molecular Screening Center, 2013)
